High-throughput results deposited in PubChem BioAssay by several laboratories.
rCAG binder-1 = r(CAG) repeat RNA binding; TO-PRO-1 dye displacement fluorescence; inhibition, % at 3 µM; 370,000 compounds, 1.3% hits; AID 651821;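 active = inhibition above the plate cutoff, the mean of all test compounds on that plate plus 3 SD, cut at about 35% in these data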;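 also: 0% = DMSO alone and 100% = 100 µM mitoxantrone as full dye displacement; higher means more dye released from RNA so lower well fluorescence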
MsrA act = activates bovine MsrA enzyme; purified bovine MsrA, absorbance read-out; 360,000 compounds, 0.3% hits; AID 602163; activation, % at 10.6 µM; in the data active = activation above about 7.5%;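 also: 0% = vehicle and 100% = reference activator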
Pemphigus Ab inh = inhibitors of pemphigus antibody binding to human desmoglein-3; 310,000 compounds, 0.48% hits; DSG3-coupled beads, scFv-anti-DSG3-GFP binding, flow cytometry; active compounds read low; binding (percent of control), % at 10 µM; AID 588358;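 active = binding more than 3 SD below its plate's average and above zero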;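 also: hits lower antibody fragment binding to DSG3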
DAGLB inh = diacylglycerol lipase beta (human) inhibition. inhibition, % at 5.17 µM. 340,000 compounds, 0.059% hits. HEK293T DAGLB membrane lysate, EnzChek fluorogenic substrate; in the data active = inhibition above about 34%;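 also: 0% = enzyme with vehicle and 100% = wells lacking enzyme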
Target sequence (Q8NCG7 whole entry, looked up): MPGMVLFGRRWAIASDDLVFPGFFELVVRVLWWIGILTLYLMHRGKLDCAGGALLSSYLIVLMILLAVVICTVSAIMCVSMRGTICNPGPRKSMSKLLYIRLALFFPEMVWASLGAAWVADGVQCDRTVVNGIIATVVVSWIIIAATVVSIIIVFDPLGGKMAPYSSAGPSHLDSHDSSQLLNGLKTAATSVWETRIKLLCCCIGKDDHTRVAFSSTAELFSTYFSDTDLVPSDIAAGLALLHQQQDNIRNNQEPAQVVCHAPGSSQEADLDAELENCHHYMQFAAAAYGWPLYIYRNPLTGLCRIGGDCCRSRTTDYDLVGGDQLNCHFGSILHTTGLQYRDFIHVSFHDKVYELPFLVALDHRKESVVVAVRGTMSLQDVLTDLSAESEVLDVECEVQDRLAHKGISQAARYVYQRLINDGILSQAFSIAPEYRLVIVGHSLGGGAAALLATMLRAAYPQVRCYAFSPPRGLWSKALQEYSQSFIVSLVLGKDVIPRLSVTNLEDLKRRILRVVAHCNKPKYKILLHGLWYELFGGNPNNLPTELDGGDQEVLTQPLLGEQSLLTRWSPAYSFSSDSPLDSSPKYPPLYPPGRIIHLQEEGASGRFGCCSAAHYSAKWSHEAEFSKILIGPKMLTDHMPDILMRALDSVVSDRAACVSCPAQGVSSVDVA
MsrA inhibitor = inhibitors of bovine MsrA. purified bovine MsrA, absorbance read-out. AID 651718. 360,000 compounds, 0.75% hits. inhibition, % at 15.5 µM; in the data active = inhibition above about 4.5%;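 also: 0% = vehicle wells with enzyme and 100% = reference inhibitor wells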
NadD inh = inhibitors of Staphylococcus aureus NadD | purified NadD enzyme, colorimetric absorbance read-out | inhibition, % at 20 µM | 360,000 compounds, 0.78% hits; in the data active = inhibition above about 26%
rCAG binder conf = r(CAG) RNA repeat binding, confirmation. 4,300 compounds, 70% hits. shares compounds with rCAG binder-1. TO-PRO-1 dye displacement fluorescence. inhibition, % at 3 µM. AID 652065;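 active = inhibition above a per-plate cutoff, the mean inhibition of sample wells plus 3 SD, cut at about 35% in these data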;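 also: loss of TO-PRO-1 fluorescence as compound displaces dye from 1x1 AA loop RNA; 0% = DMSO only wells and 100% = 100 µM mitoxantrone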
dCAG dye counter = DNA CAG dye complex inhibition counter-screen; 4,300 compounds, 94% hits; inhibition, % at 3 µM; d(CAG) DNA oligo TO-PRO-1 dye displacement, fluorescence; shares compounds with rCAG binder-1;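 active = inhibition above its plate's cutoff, the mean test-well inhibition plus 3 SD, cut at about 4.8% in these data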;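 also: 0% = DNA dye mix with DMSO and 100% = 100 µM mitoxantrone; hits displace the dye from DNA and so lower well fluorescence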
DNA CAG DR = counter-screen for rCAG binders: inhibitors of DNA CAG TO-PRO-1 complex | shares compounds with rCAG binder-1 | AID 686960 | 250 compounds, 20% hits | IC50, µM | DNA CAG/GTC duplex TO-PRO-1 dye displacement fluorescence; in the data active = IC50 below about 10 µM
dCAG DNA bind = counter-screen for rCAG binders: DNA CAG TO-PRO-1 complex inhibitors, late stage; shares compounds with rCAG binder-1; d(CAG) DNA duplex TO-PRO-1 dye displacement, fluorescence; IC50, µM; 30 compounds, 80% hits
rCAG binder-2 = binds r(CAG) RNA repeats in late stage dose response | r(CAG) RNA TO-PRO-1 dye displacement, fluorescence | 30 compounds, 100% hits | shares compounds with rCAG binder-1 | IC50, µM
An asterisk follows results filed as active; i = inactive; ? = inconclusive; . = no result shown. The list is not random: actives were taken first. Their share in the collection is about 3.2%. Unless noted, no rule for the calls is given here.

SMILES	rCAG binder-1	MsrA act	Pemphigus Ab inh	DAGLB inh	MsrA inhibitor	NadD inh	rCAG binder conf	dCAG dye counter	others
Cc1ccc(-c2c(C#N)c(N)n(-c3ccccc3C)c(=O)c2C#N)cc1	1	-3	.	.	4	-2	.	.
Cc1ccc(C2=NN(S(C)(=O)=O)C(c3ccc4c(c3)OCO4)C2)cc1 (stereo unspecified)	0	0	300	1	1	1	.	.
COc1ccc(/C=N/NC(=O)c2ccn[nH]2)cc1COc1ccc(F)cc1	6	-16	101	-11	2	10	.	.
CCc1nnc(NS(=O)(=O)c2ccc(NC(=O)COc3ccc(Cl)c(C)c3)cc2)s1	78*	-3	104	8	-1	10	70*	32*	DNA CAG DR=i;dCAG DNA bind=3.5*;rCAG binder-2=1.3*
O=C(CCCn1c(=S)[nH]c2cc3c(cc2c1=O)OCO3)N1CCN(c2ccccc2)CC1	0	2	.	2	0	14	.	.
Cc1ccc2nc3n(c(=O)c2c1)-c1cc2ccccc2cc1C(=O)NC3Cc1ccccc1 (stereo unspecified)	11	-9	98	4	0	23	.	.
O=C(NCc1cccc(C(F)(F)F)c1)c1cccc2c1C(=O)c1ccc(N3CCC(Cc4ccccc4)CC3)cc1S2(=O)=O	.	-1	139	-8	.	23	.	.
O=C(O)c1cccc(-n2cccc2/C=C2\NC(=O)N(Cc3ccc(F)cc3)C2=O)c1	30	-7	101	8	3	3	.	.
Cc1ccc(Cc2c(-c3ccc(F)cc3)nc3c(C)cc(Br)cn23)cc1	.	0	.	.	.	13	.	.
O=C(N/N=C\c1ccc(Sc2ccccn2)o1)c1cccc(F)c1	1	0	?	0	4	-3	.	.
O=C(O)COc1c(-c2ccco2)oc2ccccc2c1=O	4	-4	94	-2	3	2	.	.
O=C(O)c1[nH]c2ccccc2c1C(c1ccccc1)c1c(C(=O)O)[nH]c2ccccc12	70*	-3	96	16	-1	2	47*	15*
CC(=O)c1ccccc1Oc1cc(NN2CCCCC2)c([N+](=O)[O-])cc1[N+](=O)[O-]	13	-2	101	5	2	-2	.	.
O=C(NCc1ccccc1)c1cnc(Cc2c[nH]c3ccccc23)c(I)c1	21	-1	.	.	-1	17	.	.
Cc1ccc(C(=O)Nc2ccccc2C(=O)O)cc1S(=O)(=O)NCc1ccccc1	64*	-3	106	6	0	6	50*	17*
O=C(O)c1cccc(-n2cccc2/C=C\[N+](=O)[O-])c1	8	-4	116	-1	3	-2	.	.
C#CCOCCOCCOCCNc1nc(N2CCN(C(=O)Cn3cc(CCCN=C(N)N)nn3)CC2)nc(N2CCN(C(=O)[C@H]([C@@H](C)CC)n3cc(CCCCN)nn3)CC2)n1	4	-1	108	1	-1	-7	.	.
Cc1ccc2nc(-c3ccc(SCC(=O)Nc4ccc5c(c4)OCCO5)nc3)[nH]c2c1	1	0	105	-2	2	16	.	.
Cc1cc(C)nc(SCC(=O)Nc2ccccc2[N+](=O)[O-])n1	-2	-13	93	-2	0	-3	.	.
Cc1ccc(S(=O)(=O)Oc2ccc(/C=N/N=C3/NC(=O)C(CC(=O)O)S3)cc2)cc1[N+](=O)[O-] (stereo unspecified)	41*	-5	99	5	4	5	29	8.5*
CCc1ccc(NC(=S)N(Cc2ccc(Cl)cc2)Cc2ccc(C(=O)O)cc2)cc1	69*	1	98	3	0	13	61*	23*
O=C(O)c1cccc(S(=O)(=O)N(Cc2ccccc2)c2cccc(C(F)(F)F)c2)c1	53*	2	89	5	1	-2	53*	12*	DNA CAG DR=>30
N#CCc1ccc(-c2cccc3nccn23)cc1	0	1	.	.	2	4	.	.
O=C(O)c1cccc(S(=O)(=O)Nc2ccc3[nH]c(=O)[nH]c3c2)c1	0	-1	102	-1	0	1	.	.
O=C(O)CC/C(=C\c1ccc(Cl)c([N+](=O)[O-])c1)c1nc2ccccc2s1	39*	-1	107	7	3	5	41*	10*
SMILES	rCAG binder-1	MsrA act	Pemphigus Ab inh	DAGLB inh	MsrA inhibitor	NadD inh	rCAG binder conf	dCAG dye counter	others
CC1=NN(c2ccccc2)C(=O)C1/C=C1\NC(=S)NC1=O (stereo unspecified)	55*	-4	103	0	2	25	72*	36*
O=[N+]([O-])c1cc([N+](=O)[O-])c(Oc2ccc(F)cc2)cc1NN1CCCCC1	2	-1	100	1	0	-9	.	.
O=C(COc1ccc(Cl)cc1Cl)Nc1ccc(C(=O)Nc2ccccc2C(=O)O)cc1	50*	-7	92	2	0	14	86*	74*
Cc1ccc(-n2c(C)cc(C(=O)NS(=O)(=O)c3ccc(C)cc3)c2C)cc1	40*	-3	102	8	1	9	27	9.7*
O=C(O)C(Cc1ccccc1)N1C(=O)c2c(Cl)c(Cl)c(Cl)c(Cl)c2C1=O (stereo unspecified)	51*	-4	.	7	0	1	53*	17*
CC(=O)C1=C(O)C(=Cc2ccccc2)OC1=O	36*	-3	106	1	3	-3	19	6.6*
COc1ccc(C(=O)Nc2c(N)nc(SCC(=O)NCC3CCCO3)[nH]c2=O)cc1OC (stereo unspecified)	-2	4	99	1	0	1	.	.
CCCCCCCCN1C(=O)[C@@H](CC(=O)NCc2cccs2)C[C@@]2(C(=O)OC)C1=C[C@H](C(C)C)O[C@@H]2C1CC1	10	.	.	.	.	.	.	.
CSc1nc(NCCOCCO)c2sc3nc(-c4ccco4)c4c(c3c2n1)CCC4	52*	-5	106	3	0	22	38*	18*	DNA CAG DR=i
COc1ccc(C(OC(=O)c2ccco2)C(=O)NC(C)(C)C)cc1OC (stereo unspecified)	-2	-3	104	2	0	-3	.	.
O=C(Nc1ccccc1Oc1ccccc1)NC1CCCCN(Cc2ccc(Cl)cc2)C1=O (stereo unspecified)	9	.	.	.	.	.	.	.
Cc1ccc(C(=O)Nc2ccccc2C(=O)O)cc1S(=O)(=O)Nc1ccc(Br)cc1	83*	-4	.	9	0	6	86*	56*
NNC(=O)Cn1c(-c2nonc2N)nc2ccccc21	1	0	98	0	0	8	.	.
